Rows were chosen to be rich in hits. Some 3.1% of all compounds tested hit in one or more screens of this group.
ERAP1 inh = human ERAP1 aminopeptidase inhibitors, primary screen, biochemical, single point, plate reader | Endoplasmic reticulum aminopeptidase 1 (Homo sapiens), Q9NZ08 | recombinant ERAP1, Leu-AMC fluorescence, 60 min | inhibition, % at 10.7 µM | 340,000 compounds, 0.15% hits | AID 652197, 2013;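 active = mean replicate inhibition of at least 30%, or all replicates individually reaching that 30% level; inactive = mean below 30% and not every replicate reaching it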
SIRT5 block = SIRT5 desuccinylase inhibitors, primary screen, biochemical, fluorescence imaging, single point, set 5; inhibition, % at 15 µM; 330,000 compounds, 1.1% hits; Purified SirT5, succinyl-peptide AMC, trypsin-coupled fluorescence; NAD-dependent protein deacylase sirtuin-5, mitochondrial (Homo sapiens), Q9NXA8; AID 652115, 2013; in the data active = inhibition above about 15%
Target sequence (Q9NXA8 whole entry, looked up): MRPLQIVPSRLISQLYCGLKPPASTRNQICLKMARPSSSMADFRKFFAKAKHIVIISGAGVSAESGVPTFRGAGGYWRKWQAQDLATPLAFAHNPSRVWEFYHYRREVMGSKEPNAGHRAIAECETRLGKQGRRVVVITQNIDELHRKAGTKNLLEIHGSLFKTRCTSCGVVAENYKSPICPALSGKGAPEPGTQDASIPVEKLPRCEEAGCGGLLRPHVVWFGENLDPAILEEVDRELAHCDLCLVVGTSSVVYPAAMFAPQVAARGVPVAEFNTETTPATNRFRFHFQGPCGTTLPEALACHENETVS
FGF22 binding = binders of human FGF22 protein, primary screen, FGF22 synaptogenesis inhibitor project, biophysical, thermal shift, single point | Fibroblast growth factor 22 (Homo sapiens), Q9HCT0 | recombinant FGF22 thermal shift, SYPRO orange fluorescence; percent of sucrose octasulfate shift, DMSO zero | activity (Tm shift, normalised), % at 9.99 µM | 340,000 compounds, 1.5% hits;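 active = mean Tm shift, scaled 0 neutral to 100 positive control, at about 1.3% or above, every replicate too, limit read from the data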
Casp6 inh = human caspase-6 inhibitors, primary screen, biochemical, VEID-R110 fluorescence, single point, set 2; purified caspase-6, Z-VEID-R110 cleavage fluorescence; inhibition, % at 12.5 µM; 350,000 compounds, 0.53% hits;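 active = mean inhibition across replicates at least about 35%, with every replicate also reaching that limit, limit read from the data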
Target sequence (P55212 24-179 limits assumed): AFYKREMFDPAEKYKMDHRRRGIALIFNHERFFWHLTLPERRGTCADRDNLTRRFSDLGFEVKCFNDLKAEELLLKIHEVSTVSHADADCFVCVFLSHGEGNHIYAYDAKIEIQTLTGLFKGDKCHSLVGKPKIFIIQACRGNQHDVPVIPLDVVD
Target sequence (P55212 194-293 limits assumed): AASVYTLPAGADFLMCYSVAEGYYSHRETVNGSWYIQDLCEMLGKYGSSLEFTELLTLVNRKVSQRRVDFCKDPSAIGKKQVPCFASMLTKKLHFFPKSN
Of the large screens only hits and unclear results are named; the others gave an inactive call.

O=C(COC(=O)Cc1ccc(Cl)cc1)NCc1ccco1	Casp6 inh 42
C[C@@H]1CCCCO[C@H](CN(C)C(=O)Nc2cccc3ccccc23)[C@H](C)CN([C@@H](C)CO)C(=O)c2cc(NC(=O)Nc3ccc4c(c3)OCO4)ccc2O1	none
COc1cc(OC)cc(C(=O)NCC(=O)OCC(=O)Nc2cc(S(C)(=O)=O)ccc2Cl)c1	none (no result: ERAP1 inh)
C[C@@H]1CN([C@H](C)CO)C(=O)Cc2cc(NC(=O)Cc3ccccc3)ccc2O[C@@H]1CN(C)Cc1ccc(Oc2ccccc2)cc1	none
N#Cc1ccc(C(=O)OCC(=O)N2CCN(C(=O)c3ccco3)CC2)cc1	SIRT5 block 23
CC(C)c1ccc(NC(=O)C[C@H]2CC[C@H]3[C@@H](COc4ccc(NC(=O)c5ccno5)cc4C(=O)N3C)O2)cc1	none
Cc1cc2c(cc1C)-n1nnnc1C(N1CCCC1)C(=O)N2 (stereo not given)	none (no result: ERAP1 inh)
COc1ccc(C(=O)C2CCCN(C(=O)Cn3cncn3)C2)cc1OC (stereo not given)	none
CC(On1nnc2ccccc21)C(=O)N1CCN(Cc2ccccc2)CC1 (stereo not given)	FGF22 binding 43.5
COc1ccc(/C=N/NC(=S)Nc2ccccc2)cc1	FGF22 binding 44.8
COc1ccc(C2CC(c3ccccc3)=NN2S(=O)(=O)c2ccccc2)cc1 (stereo not given)	none
C[C@H](NC(=O)C[C@H]1CC[C@H]2[C@@H](COC[C@H](O)CN2C(=O)Nc2ccccc2)O1)c1ccccc1	ERAP1 inh 43
CCc1ccc(NC(=S)N(Cc2ccccc2)Cc2ccccn2)cc1	FGF22 binding 44
O=C(c1ccc2c(c1)OCO2)N1CC2(C1)[C@H](c1ccccc1)[C@@H](CO)N2C(=O)C1CCCC1	none (no result: FGF22 binding)
Cc1ccc(-c2nn(-c3ccccc3)cc2C=C2SC(=S)N(CCS(=O)(=O)O)C2=O)cc1	SIRT5 block 55, Casp6 inh 78
O=C(C[C@@H]1CC[C@H]2[C@@H](COC[C@H](O)CN2C(=O)Nc2ccc(F)cc2)O1)NCCc1ccncc1	none
O=C(Cc1ccncc1)NCC[C@@H]1CC[C@@H](NC(=O)C2CCC2)[C@H](CO)O1	none
CCNC(=O)C[C@@H]1CC[C@@H]2[C@@H](COc3ccc(NC(=O)c4cccc(OC)c4)cc3C(=O)N2C)O1	none
Cc1cc(C)c2c(=O)[nH]c(SCC(=O)c3ccc(C)c(C)c3)nc2n1	FGF22 binding 44.1
CN(C)C(/C=C/Nc1cccc(Br)c1)=C(C#N)C#N	none (no result: FGF22 binding)
NN1C(=O)/C(=C\c2ccco2)SC1=S	Casp6 inh 70 (no result: ERAP1 inh)
C[C@H]1CCCCO[C@H](CN(C)Cc2ccncc2)[C@@H](C)CN([C@@H](C)CO)C(=O)c2cc(NC(=O)Nc3ccc(F)cc3)ccc2O1	none (no result: ERAP1 inh, SIRT5 block, Casp6 inh)
COc1ccccc1-c1ccc2c(c1)O[C@@H](CN(C)C)[C@@H](C)CN([C@H](C)CO)S2(=O)=O	none
O=C(CC1c2cc(F)ccc2C=C(c2ccsc2)N1c1ccc(C#CCCO)cc1)c1ccco1 (stereo not given)	SIRT5 block 16.9
O=C(NC1CCCCC1)c1ccc(S(=O)(=O)c2ccccc2)cc1	SIRT5 block 40
O=C(C[C@@H]1CC[C@H]2NC[C@H](O)COC[C@@H]2O1)Nc1ccccc1	none
O=C1N=C(N2CCCC2C(=O)O)S/C1=C\c1ccco1 (stereo not given)	FGF22 binding 43
CCCN(C)C[C@@H]1Oc2cc(-c3ccccc3OC)ccc2S(=O)(=O)N([C@@H](C)CO)C[C@@H]1C	none
C[C@H](CO)N1C[C@H](C)[C@@H](CN(C)C)Oc2cc(C#CC3(O)CCCC3)ccc2S1(=O)=O	none
CN(C)CC(=O)N[C@@H]1CC[C@H](CC(=O)O)O[C@@H]1CO	none (no result: FGF22 binding)
Cc1ccccc1N(C)S(=O)(=O)c1nnc(NC(=O)c2ccco2)s1	Casp6 inh 69
O=C(/C=C/c1ccco1)N(c1ccccn1)c1ccccn1	Casp6 inh 54
CC(C)(O)C#Cc1ccc(C(=O)N2CCN(c3ccccc3)CC2)cc1	FGF22 binding 43
C[C@@H]1CN([C@@H](C)CO)C(=O)c2cc(NS(=O)(=O)c3cn(C)cn3)ccc2O[C@@H](C)CCCCO[C@H]1CN(C)C(=O)CCCN(C)C	none
CCC(=O)N1C[C@@H](C)[C@H](OC)CN(C)C(=O)c2cc(NC(=O)Nc3cccc(F)c3)ccc2OC[C@@H]1C	SIRT5 block 15
Cc1nonc1CN(C)C(=O)c1ccc(OC2CCN(C(=O)c3cccnc3)CC2)cc1	FGF22 binding 44.1
Fc1ccccc1Cc1noc(CN2CCCC(CN3CCOCC3)C2)n1 (stereo not given)	SIRT5 block 22
C[C@H](O)C#Cc1ccc2c(c1)O[C@H](CN(C)Cc1ccccc1)[C@@H](C)CN([C@H](C)CO)S2(=O)=O	none
O=C(CSC(=S)N1CCCC1)c1cc(Br)cc(Br)c1O	FGF22 binding 46
CCCS(=O)(=O)N1CCN(Cc2c[nH]c3ccccc23)CC1	FGF22 binding 43
COc1ccc(/C=N\NC(=O)c2cc(O)c(O)c(O)c2)cc1COc1ccc(C(=O)OCC(C)C)cc1	Casp6 inh 44
CCC(c1nc2ccccc2[nH]1)n1c(-c2ccnc(Cl)c2)nc2ccccc21 (stereo not given)	none (no result: ERAP1 inh)
C[C@@H]1CN([C@@H](C)CO)C(=O)c2cc(NS(=O)(=O)c3cccs3)ccc2O[C@@H](C)CCCCO[C@H]1CN(C)Cc1ccc(C(F)(F)F)cc1	none
CCCCCCCCN1C(=O)[C@H](CC(=O)NCc2cccc3ccccc23)C[C@@]2(C(=O)OCC)CCC=C12	SIRT5 block 15.6 (no result: ERAP1 inh)
CCC(=O)Nc1ccc2c(c1)C(=O)N(C)C[C@@H](OC)[C@@H](C)CN(Cc1ccccc1C(=O)O)[C@@H](C)CO2	none
Cc1cc(N/N=C/c2ccc(O)cc2)c2cccc(C)c2n1	SIRT5 block 21
C[C@H]1CN([C@@H](C)CO)C(=O)c2cc(C3=CCCC3)cnc2O[C@@H]1CN(C)S(=O)(=O)c1cn(C)cn1	none
COc1ccc(-c2cc(C(=O)Nc3ccccc3N3CCOCC3)c3ccccc3n2)cc1OC	FGF22 binding 2.3
Cc1ccc(-c2ccc3c(c2)O[C@@H](CN(C)Cc2ccccn2)[C@H](C)CN([C@@H](C)CO)S3(=O)=O)cc1	SIRT5 block 19
C[C@@H]1CN([C@@H](C)CO)S(=O)(=O)c2ccc(C#Cc3ccccn3)cc2O[C@H]1CN(C)Cc1cccc(F)c1	none
COC(=O)c1cc(OC)c(OC)cc1NC(=O)c1cc(OC)cc(OC)c1	SIRT5 block 16
Cc1cc(C)c(OCC(=O)NCC(C)(C)N2CCOCC2)c(C)c1	SIRT5 block 30
C[C@@H]1CCCCO[C@H](CN(C)Cc2ccncc2)[C@@H](C)CN([C@@H](C)CO)C(=O)c2cc(NS(=O)(=O)c3cn(C)cn3)ccc2O1	none

Bioassay records from PubChem.
